# Results taken from the supplement of paper PMC9023506.
# Where a name gives a salt, the structure may show the parent alone.
# Tested on: Danio rerio larvae (5 dpf)
# Assay: activity during first hour (no stimuli), difference vs DMSO (percentage points (treated minus DMSO)); higher = more of the behaviour than the DMSO vehicle control
# Settings: 10 µM; exposure time: 3 h pre-incubation + 3 h imaging
# Method: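 5-dpf wild-type zebrafish larvae were imaged in 96-well plates. They were treated with 190 Tocris FDA-approved drugs at 10 µM (1 µl/ml DMSO) for 3 h before and 3 h during imaging at 28.5 °C, 48 larvae per drug. Automated image analysis gave % time moving and optomotor responses. Values are drug group mean minus DMSO vehicle mean (n=844), in percentage points, for 10 behaviours.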
row,SMILES,activity during first hour
1,CN[C@H]1CC[C@@H](c2ccc(Cl)c(Cl)c2)c2ccccc21 [Sertraline hydrochloride],-24.2
2,O=C(O)C[C@H](O)C[C@H](O)/C=C/c1c(C2CC2)nc2ccccc2c1-c1ccc(F)cc1 [Pitavastatin calcium],-0.557
3,O=C(Nc1c(Cl)cncc1Cl)c1ccc(OC(F)F)c(OCC2CC2)c1 [Roflumilast],-15.3
4,CCOC(=O)N1CCC(=C2c3ccc(Cl)cc3CCc3cccnc32)CC1 [Loratidine],-17
5,CC(C)[C@H]1CC[C@H](C(=O)N[C@H](Cc2ccccc2)C(=O)O)CC1 [Nateglinide],4.52
6,CC(=O)Nc1ccc(O)cc1 [Acetaminophen],5.63
7,CCCc1nn(C)c2c(=O)[nH]c(-c3cc(S(=O)(=O)N4CCN(C)CC4)ccc3OCC)nc12 [Sildenafil citrate],-13.4
8,CN1CCN(CCCN2c3ccccc3Sc3ccc(Cl)cc32)CC1 [Prochlorperazine dimaleate],10.4
9,COc1cc(N)c(Cl)cc1C(=O)NC1CCN(CCCOc2ccc(F)cc2)CC1OC (stereo not given) [Cisapride],1.47
10,Nc1ccn([C@@H]2O[C@H](CO)[C@@H](O)C2(F)F)c(=O)n1 [Gemcitabine hydrochloride],-4.38
11,COC(c1ccccc1)(c1ccccc1)[C@H](Oc1nc(C)cc(C)n1)C(=O)O [Ambrisentan],1.9
12,Cc1cc(C2CCCCC2)n(O)c(=O)c1 [Ciclopirox],2.44
13,CCOC(=O)C1=C(C)NC(C)=C(C(=O)OC)C1c1cccc(Cl)c1Cl (stereo not given) [Felodipine],-12.9
14,OC(CNCC(O)C1CCc2cc(F)ccc2O1)C1CCc2cc(F)ccc2O1 (stereo not given) [Nebivolol hydrochloride],4.97
15,COCCc1ccc(OCC(O)CNC(C)C)cc1 (stereo not given) [Metoprolol tartrate],5.56
16,CC(C)C(=O)OCC(=O)[C@@]12O[C@H](C3CCCCC3)O[C@@H]1C[C@H]1[C@@H]3CCC4=CC(=O)C=C[C@]4(C)[C@H]3[C@@H](O)C[C@@]12C [Ciclesonide],-9.57
17,CCOc1ccccc1OCCN[C@H](C)Cc1ccc(OC)c(S(N)(=O)=O)c1 [Tamsulosin hydrochloride],7.36
18,COc1ccc(C[C@@H](C)NC[C@H](O)c2ccc(O)c(NC=O)c2)cc1 [Arformoterol tartrate],45.9
19,CC[C@H](C)C(=O)O[C@H]1C[C@@H](C)C=C2C=C[C@H](C)[C@H](CC[C@@H]3C[C@@H](O)CC(=O)O3)[C@H]21 [Lovastatin],-0.394
20,C=C1[C@H](CO)[C@@H](O)C[C@@H]1n1cnc2c(=O)[nH]c(N)nc21 [Entecavir],-1.96

row,SMILES,activity during first hour
1,COc1ccc(Cl)cc1C(=O)NCCc1ccc(S(=O)(=O)NC(=O)NC2CCCCC2)cc1 [Glibenclamide],1.18
2,CC(C)(C#N)c1cc(Cn2cncn2)cc(C(C)(C)C#N)c1 [Anastrozole],3.37
3,COc1ccccc1OCCNCC(O)COc1cccc2[nH]c3ccccc3c12 (stereo not given) [Carvedilol],-9.72
4,CCN(Cc1ccncc1)C(=O)C(CO)c1ccccc1 (stereo not given) [Tropicamide],-5.17
5,OCc1cc(C(O)CNCCCCCCOCCCCc2ccccc2)ccc1O (stereo not given) [Salmeterol xinafoate],14.1
6,NS(=O)(=O)c1cc(C(=O)O)c(NCc2ccco2)cc1Cl [Furosemide],5.98
7,Cc1ccc(-c2cc(C(F)(F)F)nn2-c2ccc(S(N)(=O)=O)cc2)cc1 [Celecoxib],-5.35
8,CN(C)CCc1c[nH]c2ccc(C[C@H]3COC(=O)N3)cc12 [Zolmitriptan],7.82
9,COc1c(C)c2c(c(O)c1C/C=C(\C)CCC(=O)OCCN1CCOCC1)C(=O)OC2 [Mycophenolate mofetil],-1.93
10,Cn1cnc([N+](=O)[O-])c1Sc1ncnc2[nH]cnc12 [Azathioprine],7.36
11,CC/C(=C(\c1ccccc1)c1ccc(OCCN(C)C)cc1)c1ccccc1 [Tamoxifen citrate],31.4
12,CCCCCCCCc1ccc(CCC(N)(CO)CO)cc1,-17.7
13,OC(c1cc(C(F)(F)F)nc2c(C(F)(F)F)cccc12)C1CCCCN1 (stereo not given) [Mefloquine hydrochloride],-1.64
14,COc1cc([C@@H]2c3cc4c(cc3[C@@H](O[C@@H]3O[C@@H]5CO[C@@H](C)O[C@H]5[C@H](O)[C@H]3O)[C@H]3COC(=O)[C@H]23)OCO4)cc(OC)c1O [Etoposide],3.81
15,C[C@@H]1C[C@H]2[C@@H]3CCC4=CC(=O)C=C[C@]4(C)[C@@]3(F)[C@@H](O)C[C@]2(C)[C@@]1(O)C(=O)CO [Dexamethasone],15
16,C[C@H]1C[C@@H]2[C@H]([C@@H](O)C[C@@]3(C)[C@H]2CC[C@]3(O)C(=O)CO)[C@@]2(C)C=CC(=O)C=C12 [Methylprednisolone],0.814
17,CCCCCOC(=O)Nc1nc(=O)n([C@@H]2O[C@H](C)[C@@H](O)[C@H]2O)cc1F [Capecitabine],6.31
18,CN1CC2c3ccccc3Oc3ccc(Cl)cc3C2C1 (stereo not given) [Asenapine maleate],38.5
19,CCOc1nc2cccc(C(=O)O)c2n1Cc1ccc(-c2ccccc2-c2nnn[nH]2)cc1 [Candesartan],4.62
20,CCc1nc(N)nc(N)c1-c1ccc(Cl)cc1 [Pyrimethamine],-0.915
